Rows were chosen to be rich in hits. Some 2.3% of all compounds tested hit in one or more screens of this group.
MCL1-BIM inh: MCL1-BIM-BH3 interaction inhibition (human); Q07820; GST-MCL1 / FITC-Bim-BH3 fluorescence polarization; inhibition, % at 10.9 µM; 320,000 compounds, 0.68% hits;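 active = inhibition above the mean inhibition of all tested compounds plus 3 SD, set per campaign, cut at about 40% in these data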;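 note: 0% = DMSO wells and 100% = unlabeled Bim-BH3 peptide control; higher means more loss of mP so more displacement of Bim peptide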
Bim-Mcl-1: inhibitors of Bim-Mcl-1 interaction, human. AID 1009. Bead-based flow cytometry, Bim peptide-Mcl-1 binding. inhibition, % at 10 µM. Q07820. 190,000 compounds, 0.1% hits; in the data active = inhibition above about 40%;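 note: 0% = no compound tracer wells and 100% = peptide blocker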
Bcl-xL primary: inhibitors of human Bcl-xL. Q07817. GST-Bcl-xL / FITC-Bim BH3 peptide fluorescence polarization. inhibition, % at 10.9 µM. 320,000 compounds, 0.7% hits. AID 2129;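 active = inhibition above the mean of all tested compounds plus 3 SD, cutoff set per campaign, cut at about 30% in these data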;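 note: 0% = DMSO wells and 100% = unlabeled Bim-BH3 peptide competitor; inhibitors lower millipolarization by displacing the labeled peptide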
Target sequence (Q07817 whole entry, looked up): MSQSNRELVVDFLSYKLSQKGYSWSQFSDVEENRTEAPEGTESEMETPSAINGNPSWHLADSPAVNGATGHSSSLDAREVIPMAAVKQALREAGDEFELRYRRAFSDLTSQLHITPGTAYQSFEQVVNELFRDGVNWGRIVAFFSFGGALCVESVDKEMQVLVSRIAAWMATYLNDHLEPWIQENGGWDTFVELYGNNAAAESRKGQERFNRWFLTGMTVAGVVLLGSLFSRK
GLD-1 RNA inh: GLD-1-TGE RNA interaction inhibition (C. elegans) | inhibition, % at 5.96 µM | 320,000 compounds, 0.44% hits | purified GLD-1 + fluorescein TGE RNA, fluorescence polarization | Q17339;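 active = percent inhibition above a per-plate cutoff, the plate mean of test compounds plus 3 SD, cut at about 30% in these data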;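 note: 0% = DMSO wells with GLD-1 and probe and 100% = wells lacking GLD-1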
Mcl1-Noxa inh: Mcl-1/Noxa interaction inhibition. TR-FRET Mcl-1/Noxa peptide binding, 2 h. inhibition, % at 21.7 µM. 220,000 compounds, 1.5% hits;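 active = compounds that cut the protein-peptide binding signal by more than 50% relative to plate controls in a single-dose test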;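 note: His-tagged Mcl-1 with rhodamine Noxa BH3 peptide and terbium anti-His antibody; 0% = Mcl-1 plus Noxa peptide wells and 100% = peptide-only wells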
Mcl1-Bid inh: disrupts binding of human Mcl-1 to Bid peptide; inhibition, % at 21.7 µM; TR-FRET Mcl-1/Bid-Dy647 peptide binding, 1536-well; AID 1021; 220,000 compounds, 0.97% hits;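 active = compounds that cut the binding signal by more than half at the single screening dose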;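 note: His-tagged Mcl-1 with europium anti-His antibody binding Bid BH3 peptide; 0% = Mcl-1 plus peptide wells and 100% = peptide-only wells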
GLD-1 TGE cf: GLD-1 TGE RNA interaction inhibition, confirmation; shares compounds with GLD-1 RNA inh; GLD-1/FL-TGE RNA fluorescence polarization, biochemical; inhibition, % at 5.96 µM; 550 compounds, 10% hits;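 active = average inhibition across triplicates above the hit cutoff set in the primary screen, cut at about 32% in these data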;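 note: 0% = GLD-1 with RNA probe and DMSO and 100% = wells lacking GLD-1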
* = called active by the depositor; . = no result shown.

SMILES	MCL1-BIM inh	Bim-Mcl-1	Bcl-xL primary	GLD-1 RNA inh	Mcl1-Noxa inh	Mcl1-Bid inh	GLD-1 TGE cf
CCC1c2ccc(C)n2CCN1C(=O)Nc1ccccc1C(=O)OC (stereo not given)	44*	-5	41*	35*	11	-37	-1
COc1ccc(C2=NOC(Cn3nc(C(=O)NCC4CC4)cc3-c3ccccc3)C2)cc1 (stereo not given)	-7	.	-5	0	.	.	.
CCCC(=Nc1ccc(N)cc1)C1=C(O)C(C(=O)OC)C(C)(C)CC1=O (stereo not given)	49*	1	44*	33*	18	-9	6
O=c1cc(-c2ccccc2)c2ccc(O)cc2o1	0	.	-4	11	.	.	.
O=C(c1ccccc1C(=O)N1CCN(c2ccccc2)CC1)N1CCN(c2ccccc2)CC1	46*	-3	46*	38*	-4	-14	11
COC(=O)c1sc2ccccc2c1N	4	-4	4	-10	10	-24	.
CCOC(=O)C1=NNC2C(=O)N(Cc3ccccc3)C(=O)C12 (stereo not given)	1	.	3	9	5	-7	.
COc1cc(/C=N\Nc2cc(=O)n(C)c(=O)n2C)ccc1O	12	10	6	39*	21	-93	-3
COc1ccc(CN2CC(=O)N3[C@H]4c5ccccc5OC[C@@H]4[C@H](c4ccccc4)[C@]3(C)C2=O)cc1	16	.	20	45*	.	.	4
O=C(Nc1ccncc1)c1sc2ccccc2c1Cl	3	-7	6	-3	7	-14	.
Cc1cc(NC(=O)/C=C/c2ccccc2Cl)no1	-1	-4	2	4	-40	-35	.
Nc1c(C(=O)O)ccc2c1C(=O)c1ccccc1C2=O	13	2	13	8	26	-33	.
COc1ccc(C(=O)COC(=O)CCN=C2NS(=O)(=O)c3ccccc32)c(OC)c1	1	.	1	0	.	.	.
Cc1cc2cc(CNS(=O)(=O)c3ccccc3)ccc2n1C	47*	6	36*	54*	10	-28	11
Oc1cc(NCCc2cccnc2)cc2cccnc12	.	.	.	39*	.	.	24
Fc1ccc(Br)cc1C1C=C(c2cccnc2)Nc2ncnn21 (stereo not given)	38	-3	37*	34*	-2	-8	2
COCCCOc1ccnc(CS(=O)c2nc3ccccc3[nH]2)c1C (stereo not given)	23	.	13	8	.	.	.
CN(C)Cc1cc(O)c(CN(C)C)cc1O	48*	.	64*	63*	60*	-153	8
CN1C(=O)[C@H]2[C@@H](/C=C/c3ccccc3)N3C(=O)CN(CC4CC4)C(=O)[C@@]3(C)[C@H]2C1=O	-1	.	-1	9	.	.	.
CC1(C)CC(=O)C/C(=N\NC(=S)NCc2ccccc2)C1	15	2	3	0	11	-54	.
CCOC(=O)CCC(=O)NCc1ccc2c(c1)cc(C)n2C	44*	2	38*	31*	6	-32	11
CCN(CC)C(=O)CSc1nnc2nnc3cc(C)ccc3n12	32	.	28	42*	-3	-12	23
COc1ccc(-n2nc(C(=O)NCC(=O)NC3CCCC(C)C3C)c3ccccc3c2=O)cc1 (stereo not given)	14	.	8	33*	.	.	-1
COc1ccc(OC)c(Nc2cc3ccccc3c(=O)[nH]2)c1	-2	.	7	42*	.	.	4
CCOC(=O)c1cn2nc(SCc3ccccc3)nc2nc1C	5	.	4	0	.	.	.
C/C(CC(=O)NC12CC3CC(CC(C3)C1)C2)=N\NC(=O)c1cnccn1	13	1	6	-7	-13	-13	.
Cc1ccc(OCC(=O)N(C)C2CCCCC2)c([N+](=O)[O-])n1	.	.	.	6	.	.	.
N#CCCn1cc(C=O)c(-c2cccs2)n1	-6	32	-3	69*	-7	-15	4
COc1cc(CNC2CCCC2)cc(Cl)c1OCc1ccc(F)cc1	3	-1	5	52*	12	-2	-2

Assay outcomes from PubChem.
